# Test results reported in PubChem BioAssay (NCI).
# This is part of a sample that, as a whole, favours compounds with a hit. Of some 83,000 tested, about 20% had one in any assay.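 Note: values are percent growth. 100 is the growth of untreated cells, values between 100 and 0 indicate rising inhibition; between -100 and 0 indicates cell death.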 The source made the active and inactive calls.
# System: HL-60(TB) leukemia
# Assay: NCI-60 one-dose screen, 48 h (100 = growth as untreated, 0 = no growth, -100 = all killed)
# Conditions: 10 µM unless noted
# Method: Growth inhibition of the HL-60(TB) human tumor cell line is measured as a screen for anti-cancer activity. Cells are grown in 96 well plates and exposed to the test compound for 48 hours. Compounds are tested at a single concentration, which is 10^-5 M for most compounds. The reported endpoint is percent growth (GI% or GIPRCNT), where numbers from 0 - 100% represent growth inhibition, and numbers from -100% - 0 represent cell death. For example, a value of 40 represents 60% growth inhibition. A value of 0 means no net growth occurred over the course of the experiment. A value of -40 indicates 40% of cells at the beginning of the experiment died by the end of the experiment. A value of -100 means all cells are dead at the end of the experiment.
# NCI-60 Human Tumor Cell Lines Screen was performed using the standard one-dose NCI protocol, which is described in more detail at https://dtp.cancer.gov/discovery_development/nci-60/default.htm.
# Compounds with GIPRCNT values below 10 were considered active. Activity score was based on GIPRCNT using the following formula: […]
# Score is 0 for GIPRCNT values of 100 or above, 50 for GIPRCNT values of 0, and 100 for GIPRCNT values of -100.
row,Compound,growth
1,C[C@H]1[C@@H](CC(=O)N[C@@H](Cc2coc3ccccc23)B(O)O)O[C@@H]2OC3(C)CC[C@H]4[C@H](C)CC[C@@H]1[C@@]24OO3,-4.67% (active)
2,CC(C)c1sc(NC(=O)c2cc(NC(=O)c3cc(NC(=O)c4cscn4)cn3C)cn2C)nc1C(=O)NCCCN(C)C,-22.6% (active)
3,CCCCSc1nc(Nc2ccc(C(C)=O)cc2)c(C#N)c(-c2ccc(OC)cc2)n1,88% (inactive)
4,CNC(=O)c1cc(Oc2ccc3nc(NC(=O)Nc4cccc(OC(F)(F)F)c4)sc3c2)ccn1,62.7% (inactive)
5,COc1csc(/C=N/NC(=O)c2[nH]c3ccc(Br)cc3c2-c2ccccc2)c1,-42.8% (active)
6,COc1cc2c(c(OC)c1OC)C(=O)CC(c1cccc(NC(=O)c3cccc([N+](=O)[O-])c3)c1)O2 (stereo not given),26.1% (inactive)
7,CCCCNC(=S)Nc1ccc(OCc2nc3ccc(Cl)cc3[nH]2)cc1,13% (inactive)
8,CC1=C(C(=O)OC(C)C)C(c2ccc(O)cc2)NC(=O)N1 (stereo not given),90.2% (inactive)
9,Cc1ccc(C2CC(c3ccc(NC(=O)Nc4ccccc4)cc3)=NN2c2ccc(S(C)(=O)=O)cc2)cc1 (stereo not given),13.4% (inactive)
10,CC(C)C[C@H](NC(=O)[C@@H]1CCCCCCCCCCC(=O)N[C@@H](CC(=O)N2CCC[C@@H]2C2CCCC2)C(=O)N1)B(O)O,-33.3% (active)
11,COc1cc2c3c(n(CCCN4CCOCC4)c(=O)c2cc1OC)-c1nc2c(cc1C3=O)OCO2,65.2% (inactive)
12,CC(=C\C(=O)Oc1ccc2c3c1OC1C(O)CCC4(O)C(C2)N(CC2CCC2)CCC314)/C=C1\CCCc2ccccc21 (stereo not given),17.9% (inactive)
13,Cc1ccc(C(=O)NNC(=O)CSc2nc3ccccc3c(=O)[nH]2)cc1,93.3% (inactive)
14,CCCCSc1nc(NCCc2c[nH]c3ccccc23)c(C#N)c(-c2ccccc2)n1,45.8% (inactive)
15,O=c1cc(-c2ccccc2)oc2cc(OCCCNCc3ccccc3)cc(O)c12,-46.3% (active)
16,COc1ccc(OC)c(/C=C/C(=O)c2nc3ccccc3n2Cc2ccc(F)cc2)c1,-11.3% (active)
17,Cc1nc(Nc2nc(C)c3ccc(OCCN4CCOCC4)cc3n2)[nH]c(=O)c1C,2.88% (active)
18,Fc1ccc(/C=C/c2nc3ccccc3n3c(-c4ccc(Cl)cc4)nnc23)cc1,3.61% (active)
19,COc1ccc(NC(=O)c2sc3nc(C(C)C)ccc3c2N)cc1,66.3% (inactive)
20,Cc1cc(=O)oc2cc(OCCCCOc3ccc(/C=C/C(=O)Nc4ccccc4N)cc3)ccc12,0.47% (active)

row,Compound,growth
1,COc1ccc(N=Nc2c(N)nn3c(-c4cc5cc(Br)ccc5oc4=O)ccnc23)cc1,102% (inactive)
2,O=C(Cn1c(-c2ccccc2)nc2ccccc21)N=Nc1c(O)[nH]c2ccc(Br)cc12,42.4% (inactive)
3,COc1ccc(-c2cc(C(=O)OCc3ccc(Br)cc3)nn2-c2ccc(S(C)(=O)=O)cc2)cc1OC,83.6% (inactive)
4,Cn1cc(/C=N/Nc2cccc(Cl)n2)c2ccccc21,56.6% (inactive)
5,COc1ccc2[nH]c(=O)c(CSc3ccccc3Nc3nccc(-c4ccc(C(F)(F)F)cc4)n3)cc2c1,1.94% (active)
6,Cc1ccc(S(=O)(=O)c2nc(S(=O)(=O)c3ccc(C)cc3)c(Cl)s2)cc1,15.9% (inactive)
7,O=c1c2ccccc2nc(-c2ccccc2)n1/N=C/c1ccc2ccccc2c1,35.7% (inactive)
8,COc1cc(C2CC(c3cc(OC)c(OC)c(OC)c3)=NN2C(C)=O)ccc1OCc1ccccc1 (stereo not given),21.5% (inactive)
9,Nc1nnc(-c2c[nH]c3ncc(Br)cc23)c(-c2c[nH]c3ccc(F)cc23)n1,-0.929% (active)
10,CC[C@]12C=CCN3CC[C@@]4(c5ccc(OC)cc5N(C)[C@H]4[C@@](O)(C(=O)OC)[C@@H]1OC(=O)CCCC[P+](C1CCCCC1)(C1CCCCC1)C1CCCCC1)[C@@H]32,-36.7% (active)
11,COc1cc(CNC(=O)[C@]23CCC(C)(C)CC2C2=CCC4[C@@]5(C)CCC(OC(C)=O)C(C)(C)C5CC[C@@]4(C)[C@]2(C)CC3)ccc1OCc1cn(-c2ccc(Cl)cc2Cl)nn1 (stereo not given in full),105% (inactive)
12,COc1ccc([C@H]2C(C(=O)c3ccc(Cl)cc3)C3(N[C@@H]2c2ccccc2)C(=O)Nc2ccc(Br)cc23)cc1 (stereo not given in full),15.3% (inactive)
13,COc1ccc(/C=C/C(=O)c2ccc(S(=O)(=O)NCCNc3nc(N(C)C)nc(N4CCOCC4)n3)cc2)cc1,67.1% (inactive)
14,CCCCN1C(=O)/C(=C\C(=O)c2cc3ccccc3oc2=O)c2ccccc21,74.8% (inactive)
15,COc1ccc(/C=C/C(=O)c2ccc(NC(=O)CN3C(=O)NC(C)(c4ccccc4)C3=O)cc2)cc1 (stereo not given),67.3% (inactive)
16,Cc1nn(-c2ccccc2)c2nc(C)n(C(=O)N/N=C/c3ccccc3)c(=O)c12,104% (inactive)
17,Cc1ccc(/C=C/C(=O)c2ccc(S(=O)(=O)NCCNc3nc(N(C)C)nc(N4CCOCC4)n3)cc2)cc1,30.7% (inactive)
18,COc1ccc(NC(=O)[C@@H](N)Cc2ccccc2)cc1C(=O)Nc1cccc(C2CC(=O)c3c(cc(OC)c(OC)c3OC)O2)c1 (stereo not given in full),1.01% (active)
19,COc1ccc(-c2c(Nn3cnnn3)no[n+]2[O-])cc1,38.8% (inactive)
20,Cc1ccc2nc(COc3ccc(C(=O)NNC(=S)NCCc4ccccc4)cc3)[nH]c2c1,99.7% (inactive)
